# Compound activity (PubChem)
# Compounds with a hit are over-represented: about 2.3% of the library has one in this group of screens.
# V-ATPase pH: regulators of yeast V-ATPase proton transport; S. cerevisiae, pHLuorin cytosolic pH fluorescence; response, % at 10 µM; 0.37% of 350,000 active; in the data active = response mostly above about 7.3%, no sharp cut-off; inactive = mostly below about 5.4%; also: actives read high
# ADAM10 inh: inhibitors of human ADAM10. O14672. recombinant ADAM10, EDANS/DABCYL FRET peptide cleavage, 3 h. inhibition, % at 7 µM. 0.62% of 370,000 active. AID 720582;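 active = inhibition above a per-campaign cutoff equal to the mean of compounds falling between control-based bounds plus 3 SD, cut at about 20% in these data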;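 also: 0% = DMSO wells while the 100% control is not disclosed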
# KLK7 zymogen act: activators of human kallikrein-7 zymogen; 0.9% of 370,000 active; purified proKLK7, EDANS-DABCYL substrate fluorescence; 100% is mature enzyme control, 0% vehicle; P49862; activation, % at 7 µM;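 active = activation above the mean of all tested compounds plus 3 SD, computed per campaign excluding outliers beyond control limits, cut at about 13% in these data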
# Target sequence (P49862 whole entry, looked up): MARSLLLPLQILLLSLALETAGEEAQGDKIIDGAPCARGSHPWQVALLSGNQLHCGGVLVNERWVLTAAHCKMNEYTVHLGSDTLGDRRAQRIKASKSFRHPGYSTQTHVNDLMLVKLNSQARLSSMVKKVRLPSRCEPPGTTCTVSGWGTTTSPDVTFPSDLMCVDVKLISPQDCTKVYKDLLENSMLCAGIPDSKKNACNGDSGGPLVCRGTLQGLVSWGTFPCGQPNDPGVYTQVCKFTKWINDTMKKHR
# ADAM17 inh: ADAM17 inhibition, QFRET primary screen; 0.83% of 370,000 active; recombinant ADAM17, EDANS/DABCYL FRET peptide cleavage; P78536; inhibition, % at 6.95 µM;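 active = inhibition above the mean of compounds lying between control limits plus 3 SD, set per campaign, cut at about 8.5% in these data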;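 also: 0% = DMSO-only wells as the low control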
# ADAM10 ctr: inhibits human ADAM10 in ADAM17 exosite counter-screen | shares compounds with ADAM17 inh | recombinant ADAM10, EDANS/DABCYL FRET peptide cleavage, 3 h | inhibition, % at 6.95 µM | 47% of 2,900 active;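 active = mean inhibition over the triplicate runs exceeds the activity threshold set in the earlier primary screen, cut at about 20% in these data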;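 also: 0% = DMSO wells and 100% = marimastat wells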
# ADAM17 confirm: human ADAM17 inhibition, confirmation | shares compounds with ADAM17 inh | recombinant ADAM17, EDANS/DABCYL QFRET peptide cleavage | inhibition, % at 6.95 µM | 65% of 2,900 active | AID 743257;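 active = mean inhibition across replicates above the hit cutoff set in the primary screen, cut at about 8.5% in these data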;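 also: 0% = DMSO wells and 100% = marimastat wells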
# The depositor's hits bear a star; · = no result given.
SMILES,V-ATPase pH,ADAM10 inh,KLK7 zymogen act,ADAM17 inh,ADAM10 ctr,ADAM17 confirm
COc1cccc(CNC(=O)CSCc2cnn(-c3ccccc3)c2-n2cccc2)c1,4,18,0,14*,0,4
COc1cc2c(cc1NC(=O)CSc1nnc(-c3ccccc3C)n1Cc1ccco1)oc1ccccc12,·,19,0,10*,22*,15*
C/C=C\C=C\C(=O)N1CC2(CC(c3cccc(NC(=O)CC(c4ccccc4)c4ccccc4)c3)=NO2)C[C@H]1C(N)=O (stereo not given in full),1,·,·,·,·,·
C[C@@H]1C=CCCO[C@]12C(=O)N(Cc1ccc(F)cc1)c1ccccc12,·,-8,0,-7,·,·
CCOc1ccc(C(=O)c2nc3c(n2O)CCCC3)cc1,3,1,0,9.8*,7,9.7*
CCOC(=O)c1c(O)cc(OC)cc1CCc1ccccc1,1,-2,0,9.9*,9,8
O=C(c1ccc(CS(=O)Cc2ccccc2Cl)o1)N1CCN(c2cccc(Cl)c2)CC1 (stereo not given),2,12,0,15*,18,9.0*
Cc1cc(NC(=O)CC#N)n(-c2ccccc2)n1,2,3,0,-2,·,·
CN(Cc1ccccc1)C(=O)c1cccc(NC(=O)Cc2ccc(NC(=O)C3CCCN(S(=O)(=O)c4cccc([N+](=O)[O-])c4)C3)cc2)c1 (stereo not given),·,-2,0,1,·,·
Cc1ccc(S(=O)(=O)N2CC3(O)CN(C(=O)OC(C)C)N(C(=O)OC(C)C)CC3(OC(=O)Nc3cccs3)C2)cc1 (stereo not given),1,19,0,9.4*,31*,13*
Clc1ccc(-n2c(SC/C=C/c3ccccc3)nnc2-c2cccnc2)cc1,3,19,0,14*,1,6
COc1cccc(C2Nc3ccccc3NC3=C2C(=O)CC(C)(C)C3)c1OC (stereo not given),-1,9,1,2,·,·
C[C@H](NC(=O)c1nc[nH]c1C(=O)N[C@@H](C)c1ccccc1)C(=O)OC(C)(C)C,-3,12,0,2,·,·
COc1ccccc1CCNC(=O)CSc1nc2c([nH]1)c(=O)n(C)c(=O)n2C,·,-2,-1,5,·,·
O=C(NN=Cc1ccccc1O)C(=O)Nc1ccc(F)cc1,·,1,0,-1,·,·
COc1cccc(-c2csc(N3CCN(CC(=O)NNC(=O)c4ccc(Br)cc4)CC3)n2)c1,-6,6,0,3,·,·
CN1OC[C@@H]2CN[C@H](c3ccc(N4CCCCC4)cc3)C[C@@H]21,·,-10,1,-8,·,·
CCc1ccc(C(=O)Nc2cc(S(=O)(=O)N3CCOCC3)ccc2N2CCOCC2)cc1,3,6,0,9.1*,-4,3
Cc1c(C(=O)N2CCN(S(=O)(=O)c3ccccc3)CC2)oc2ccc(Br)cc12,2,12,1,10*,24*,14*
N#CC1=C(N)Oc2cc(N)ccc2C1c1ccc(F)cc1 (stereo not given),-1,-56,3,-13,·,·
Cc1noc(C)c1S(=O)(=O)N1CCCc2nc(-c3ccc(F)cc3)ccc21,·,2,1,2,·,·
COC(=O)C1C(O)=C(C=NCc2ccccc2)C(=O)CC1(C)C (stereo not given),1,6,0,-2,·,·
Cc1ccc(NC(=O)COC(=O)Cc2c[nH]c3ccccc23)cc1C,10,12,0,14*,2,5
Cc1cccc(/C=N/n2c(-c3ccncc3)n[nH]c2=S)c1,3,10,0,11*,12,4
COC(=O)[C@]12C[C@H](CC(=O)NCC3CCCCC3)C(=O)N(Cc3cccc4ccccc34)C1=C[C@H](C1CCCC1)O[C@@H]2C,·,-5,0,-3,·,·
SMILES,V-ATPase pH,ADAM10 inh,KLK7 zymogen act,ADAM17 inh,ADAM10 ctr,ADAM17 confirm
Cc1cccc(CN[C@@H]2CC[C@@]34CCCN3C(=O)CCC[C@H]4C2)c1,·,-10,·,-5,·,·
CCOP(=O)(OCC)c1ccc2c(c1)C(=O)c1ccccc1-2,·,-5,·,-3,·,·
CCN(CC)C(=O)C1CC(=O)N(c2ccc(F)c(Cl)c2)C1 (stereo not given),-1,7,0,9.5*,-5,-1
O=c1cc(CN2CCOCC2)c2ccc(O)c(O)c2o1,1,-4,2,-3,·,·
CC(=O)c1ccc(NC(=O)C(C)OC(=O)C2CCN(c3ccc(C(F)(F)F)cn3)CC2)cc1 (stereo not given),-2,12,0,9.0*,14,9.1*
COC(=O)COc1ccc(Cl)cc1C1Nc2ccccc2C(=O)N1c1ccc(OC)cc1 (stereo not given),-2,-90,0,-30,·,·
O=C(CN1CCOCC1)Nc1cccc(S(=O)(=O)N2CCCCCC2)c1,1,8,0,1,·,·
CCOc1cc2c3c(c1)C1(C(=O)N3C(C)(C)C=C2C)C(C#N)=C(N)Oc2cc(O)ccc21 (stereo not given),3,5,1,9.0*,9,12*
COC(=O)[C@]12C[C@H](CC(=O)N3CCSCC3)C(=O)N(CCC3=CCCCC3)C1=C[C@H](C1CCCC1)O[C@@H]2C,·,7,1,4,·,·
COc1ccc(OC)c(NC(=O)C2CC(C)=C(C)CC2C(=O)O)c1 (stereo not given),4,19,-1,11*,-9,-1
Cc1ccc(S(=O)(=O)N2CCOC2CNC(=O)C(=O)NCCCc2ccccc2)cc1 (stereo not given),-1,-1,-1,9.3*,22*,21*
COc1cccc2c1[C@H](/C=C/c1ccccc1)[C@@H]([C@H](O)COC(C)=O)OC2,·,4,0,4,·,·
Cc1ccc(S(=O)(=O)N2CCOC2CNC(=O)C(=O)NCCc2ccccc2)cc1 (stereo not given),-2,-6,0,-6,·,·
C=C(C)C(=O)Nc1cccc(C2=NOC3(C2)C[C@H](C(N)=O)N(C(=O)/C=C/C)C3)c1 (stereo not given in full),-1,6,0,9.9*,5,3
Cc1noc(C)c1C(=O)OCC(=O)Nc1ccccc1Oc1ccccc1,-6,12,0,8.7*,6,11*
Cc1nnc(NC(=O)c2c(-c3ccccc3Cl)noc2C)s1,0,1,0,2,·,·
Cc1cc2ccccn2c1C(=O)c1cccc([N+](=O)[O-])c1,1,-2,0,1,·,·
CC(C)C[C@H]1COc2cccc(F)c2S(=O)(=O)N1C,·,5,0,-1,·,·
O=C(NCc1ccc(C(=O)N2CCCC2)cc1)c1cccc(Br)c1,·,1,1,-1,·,·
